Screens as filed in PubChem BioAssay.
HCMV inh = blocks human cytomegalovirus replication; HFF cells, HCMV-luciferase reporter, 72 h; hits give low values; activity change, negative = inhibition, % at 57.5 µM; 410,000 compounds, 4.5% hits; in the data active means activity change below about -60%; inconclusive means no clear call, values can overlap the other calls; inactive means above about -39%
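Compounds were evaluated in HFFs infected with an HCMV luciferase reporter virus (MOI 1 PFU/cell). Luciferase in lysates collected 72 h post infection served as the replication measure.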
FMDV antiviral = antivirals against foot and mouth disease virus; Potency, µM (top dose mostly 57.9 µM), hits mostly inhibitors; AID 1159524; 410,000 compounds, 1.2% hits; FMDV antiviral cell-based qHTS; calls by dose curve; tested in HEK293T cells; further: read-out not given here; nearly all actives have a fitted effect of over 45% in size
Vaccinia Venus = vaccinia inhibition (Venus reporter). Vaccinia virus Venus reporter expression, fluorescence. Potency, µM (highest dose often 36.5 µM), usual class: inhibitors. 330,000 compounds, 0.46% hits. AID 720580; calls by dose curve; tested in A549 cells; further: nearly all actives have a fitted effect of over 30% in size
VACV mCherry inh = vaccinia inhibition (mCherry reporter) | AID 720579 | 310,000 compounds, 0.63% hits | Potency, µM (series often up to 36.5 µM), hits mostly inhibitors | Vaccinia virus mCherry reporter infection, fluorescence; calls by dose curve; tested in A549 cells; further: nearly all actives have a fitted effect of over 35% in size
Giardia FBPA inh = Giardia lamblia aldolase inhibition; A8B2U2; purified Giardia FBPA; Potency, µM (series often up to 59.6 µM), hits mostly inhibitors; 290,000 compounds, 0.71% hits; AID 2451; further: nearly all actives have a fitted effect of over 55% in size
Target sequence (A8B2U2 whole entry, looked up): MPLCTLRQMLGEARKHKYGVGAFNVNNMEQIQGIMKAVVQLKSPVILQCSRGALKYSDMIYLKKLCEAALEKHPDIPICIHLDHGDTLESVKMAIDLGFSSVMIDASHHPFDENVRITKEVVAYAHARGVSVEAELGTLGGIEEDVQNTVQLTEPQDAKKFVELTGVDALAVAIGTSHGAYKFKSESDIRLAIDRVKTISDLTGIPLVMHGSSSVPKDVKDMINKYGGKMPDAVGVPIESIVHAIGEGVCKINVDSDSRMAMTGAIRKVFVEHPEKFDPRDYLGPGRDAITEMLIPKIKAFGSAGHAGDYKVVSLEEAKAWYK
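Giardia FBPA (40 nM reagent) was preincubated 10 min at RT with compound (up to 57.5 uM final), then substrate plus GAPDH/TPI/NAD/arsenate coupling system with diaphorase/resazurin was added; resorufin fluorescence (525/598 nm) was read after 20 min.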
HCV inh = blocks hepatitis C virus | Huh7.5.1 HCVcc-Cre infection, luciferase reporter, 44 h | Potency, µM (titrated, usually from 41.8 µM), most hits filed as inhibitors | 340,000 compounds, 3.4% hits
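1,000 cells/well; 4 h culture; + compound; + HCVcc-Cre (~0.5 moi); 44 h; luciferase substrate, RT 15 min; read 15 sec.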
Of the large screens only hits and unclear results are named; the others gave an inactive call; ! = not active in a repeat. Shown are actives, neighbours in structure and some others; about 7.5% of the full set was active somewhere. Unless noted, the call rests on the fitted dose curve; in most records, active means well fitted curve in the direction sought with a large enough effect; inconclusive means small, poorly fitted or top-dose-only effect, or another doubt; inactive means no such curve, though single readings can be large; an effect the other way counts as inactive or inconclusive.

O=C(NNC1=Nc2ccccc2SC1)c1cccc([N+](=O)[O-])c1	HCMV inh -84
Cc1ccccc1N=Nc1c(C)[nH]n(-c2ccccc2)c1=O	none (no result: HCMV inh)
CCCC(=O)NC1CCCc2c1cnn2-c1ccc(C)c(C)c1 (centres undefined)	none (no result: Vaccinia Venus, VACV mCherry inh)
C#Cc1ccc([C@H]2C=C(C(=O)OCC=C)O[C@@H](OCCCCO)C2)cc1	HCMV inh -67 (no result: Giardia FBPA inh)
NS(=O)(=O)c1ccc(NC(=O)CN2CCN(S(=O)(=O)/C=C/c3ccccc3)CC2)cc1	HCMV inh -100
O=C(N[C@H]1CC[C@@]23CCCN2C(=O)CCC[C@H]3[C@H]1Cc1ccccc1)c1cccc(Cl)c1	HCMV inh -65 (no result: FMDV antiviral, Vaccinia Venus, VACV mCherry inh, Giardia FBPA inh, HCV inh)
COc1ccc(CNC(=O)CN(Cc2ccc(Cl)cc2)S(=O)(=O)c2ccccc2)cc1	FMDV antiviral 28µM (no result: Vaccinia Venus, VACV mCherry inh)
Cc1nn2c(NCCCn3ccnc3)cc(C(C)C)nc2c1-c1ccccc1	HCMV inh inconclusive
CSc1ccc(CCNc2ncnc3onc(C)c23)cc1	HCMV inh -65 (no result: Giardia FBPA inh, HCV inh)
N=c1c(C(=O)NC2CCCC2)cc2c(=O)n3ccccc3nc2n1CC1CCCO1 (centres undefined)	none
CCCC(=O)NC(c1ccccc1Cl)c1ccc2cccnc2c1O (centres undefined)	HCMV inh -97, Vaccinia Venus inconclusive, VACV mCherry inh 1µM, HCV inh 2µM
COc1cc2[nH]c(=O)n(CCCC(=O)N3CCN(c4cccc(C(F)(F)F)c4)CC3)c(=O)c2cc1OC	FMDV antiviral inconclusive (no result: Giardia FBPA inh, HCV inh)
O=C(OCc1ccc(Br)cc1)c1cnc(Cl)c(Cl)c1	HCMV inh -60.3
COc1ccccc1/C=C/C1(C(=O)NC2CCCC2)CC(=O)N1c1ccc(F)cc1 (centres undefined)	HCMV inh -83, FMDV antiviral inconclusive, HCV inh inconclusive (no result: Vaccinia Venus, VACV mCherry inh)
COc1ccccc1C(=O)NCCC(=O)Nc1ccc(S(=O)(=O)N2C(C)CCCC2C)cc1 (centres undefined)	HCV inh 10µM (no result: Vaccinia Venus, VACV mCherry inh, Giardia FBPA inh)
Clc1cccc(Nc2nccc3[nH]c(-c4ccncc4)nc23)c1	none (no result: FMDV antiviral, Vaccinia Venus, VACV mCherry inh, Giardia FBPA inh, HCV inh)
CC(=O)c1c(C)nn(CC(O)COc2ccc3ccccc3c2)c1C (centres undefined)	FMDV antiviral inconclusive, HCV inh inconclusive
CCCc1nc2oc3c(Cl)ncnc3c2c2c1CCCC2	FMDV antiviral 14µM
O=C(C[n+]1ccccc1Br)c1ccc(-c2ccccc2)cc1	none (no result: HCMV inh, FMDV antiviral, Giardia FBPA inh, HCV inh)
CCN1CCN(CCCN(Cc2ccco2)C(=S)Nc2ccc(C)c(Cl)c2)CC1	HCV inh 8.9µM
COc1cc2cc(Br)cc(Br)c2nc1C	HCV inh 11µM
O=[N+]([O-])c1cccnc1N1CCCCC1	none (no result: Vaccinia Venus, VACV mCherry inh)
CCN1CCN(C(=O)/C=C/c2ccc(C(C)C)cc2)CC1	none (no result: Giardia FBPA inh)
CCCc1nc2oc3c(NCCCN(C)C)ncnc3c2c2c1CCCC2	HCMV inh -98
CCCOc1ccc(F)cc1-c1cc(C(=O)Nc2ccc(C(C)C)cc2)[nH]n1	HCMV inh inconclusive, Vaccinia Venus inconclusive, VACV mCherry inh inconclusive (no result: Giardia FBPA inh, HCV inh)
O=C(CN1C(=O)C2CC=CCC2C1=O)Nc1nc(-c2ccc(F)c(F)c2)cs1 (centres undefined)	FMDV antiviral inconclusive, HCV inh 10µM (no result: Vaccinia Venus, VACV mCherry inh, Giardia FBPA inh)
O=C(COC(=O)c1ccc(O)cc1)c1ccc2c(c1)OCCO2	none (no result: Giardia FBPA inh)
CCCN1CCN(CCCNC(=O)Cn2ncc3c4ccccc4n(C)c3c2=O)CC1	none
CCS(=O)(=O)N1CCN=C1SCc1ccc(F)cc1	HCMV inh inconclusive (no result: Vaccinia Venus, VACV mCherry inh, Giardia FBPA inh)
CCN(CC)S(=O)(=O)c1cc(NC(=O)COC(=O)c2c(C)noc2C)ccc1C	HCV inh 14µM (no result: Vaccinia Venus, VACV mCherry inh, Giardia FBPA inh)
C/C=C(/C)C(=O)OC1CC(C)(C)C[C@H]2C3=CC[C@@H]4[C@@]5(C)CCC(O[C@@H]6O[C@@H](C(=O)O)[C@@H](O)C(O[C@@H]7OC[C@H](O)[C@@H](O)[C@@H]7O[C@@H]7OC(CO)C(O)[C@@H](O)[C@@H]7O)C6O[C@@H]6OC(CO)C(O)C(O)C6O)[C@@](C)(CO)[C@@H]5CC[C@]4(C)[C@]3(C)CC(O)[C@@]12CO (some centres undefined)	Vaccinia Venus 13µM, VACV mCherry inh inconclusive, HCV inh inconclusive (no result: HCMV inh, Giardia FBPA inh)
CN(Cc1ccccc1O)CC1CCCN(CCc2ccc(Cl)cc2)C1 (centres undefined)	HCV inh 10µM (no result: Vaccinia Venus, VACV mCherry inh)
O=C1C2C(c3ccccc3)C=CC(c3ccccc3)C2C(=O)N1CCCO (centres undefined)	FMDV antiviral 32µM, Vaccinia Venus inconclusive (no result: VACV mCherry inh)
COc1ccc(-n2nc3c(N4CCC(C(=O)NCc5cccc(F)c5)CC4)nnc(C)c3c2C)cc1	Vaccinia Venus 28µM, VACV mCherry inh inconclusive (no result: Giardia FBPA inh, HCV inh)
CCN1/C(=C/c2ccc3ccccc3[n+]2CC)C=Cc2ccccc21	HCMV inh -104.1, FMDV antiviral inconclusive, HCV inh 4.47µM (no result: VACV mCherry inh)
C/C=C(\C)C(=O)OC1[C@H](OC(C)=O)C2(CO)C(CC1(C)C)C1=CCC3C4(C)CCC(O[C@@H]5O[C@H](C(=O)O)[C@@H](O[C@@H]6O[C@H](CO)[C@@H](O)[C@H](O)[C@H]6O)[C@H](O)[C@H]5O[C@H]5O[C@H](CO)[C@@H](O)[C@H](O)[C@H]5O)[C@](C)(CO)C4CCC3(C)[C@]1(C)C[C@H]2O (some centres undefined)	FMDV antiviral 28µM, Vaccinia Venus inconclusive, VACV mCherry inh inconclusive, HCV inh 3.2µM (no result: HCMV inh, Giardia FBPA inh)
Cc1cccc(-n2nc(C)c(C(=O)N3CCN(c4ccccc4)CC3)c2-n2cccc2)c1	HCMV inh active, FMDV antiviral inconclusive, Vaccinia Venus inconclusive, VACV mCherry inh inconclusive (no result: Giardia FBPA inh, HCV inh)
Cc1cccc2cc(CN(Cc3ccccc3)C(=S)NCCCN(C)C)c(=O)[nH]c12	HCMV inh inconclusive, HCV inh inconclusive
COc1ccc(NC(=S)NC(NC(=O)c2cccc(Cl)c2)C(Cl)(Cl)Cl)c([N+](=O)[O-])c1 (centres undefined)	HCMV inh -88, Vaccinia Venus inconclusive, VACV mCherry inh inconclusive, HCV inh 11µM!
COc1ccc(-c2csc(C3=C(O)CN(Cc4ccc(S(N)(=O)=O)cc4)C3=N)n2)cc1OC	none (no result: VACV mCherry inh)
CCOC(=O)c1ccc(NC(=S)N(CCCN2CCCC(C)C2)Cc2ccco2)cc1 (centres undefined)	HCV inh 10µM
NCCCNc1ccc(Br)cn1	none (no result: HCMV inh, FMDV antiviral, Giardia FBPA inh, HCV inh)
CN1/C(=C\C(=S)Nc2ccccc2)C(C)(C)c2ccccc21	HCMV inh -71, HCV inh inconclusive
O=S(=O)(NCCNS(=O)(=O)c1cccs1)c1cccs1	none
Cc1ccc(C)c(N2CCN(CCCNC(=O)Cn3cc4c(n3)CCCCC4)CC2)c1	FMDV antiviral inconclusive, HCV inh 5.6µM
CC(=O)N1CCN(c2ccc(NC(=O)c3ccc(Br)o3)cc2Cl)CC1	none (no result: Vaccinia Venus, VACV mCherry inh)
O=[N+]([O-])c1ccc(/C=C/c2ccc3ccccc3n2)cc1	HCMV inh inconclusive
COc1ccc(NC(=O)c2c(NC(=O)c3ccc(Br)cc3)sc3c2CCCC3)cc1	HCMV inh -63, FMDV antiviral inconclusive (no result: Giardia FBPA inh, HCV inh)
O=C(CCCCn1c(=O)[nH]c2ccsc2c1=O)N1CCN(c2cccc(C(F)(F)F)c2)CC1	HCMV inh inconclusive, FMDV antiviral 40µM (no result: Giardia FBPA inh, HCV inh)
CCN(C(=O)COC(=O)c1nn(-c2ccccc2)c(=O)c2ccccc12)C1CCS(=O)(=O)C1 (centres undefined)	none
